This note sets out measurements from publication PMC5540273 (PLoS ONE, 2017).

By Kd is commonly meant a measure of binding affinity in units of concentration.

For test [1], the system named is JAK2(JH1domain-catalytic).
A further test deals with T1, JNK1.
T1 construct: gene MAPK8

The next test deals with T2, JNK2.
T2 construct: gene MAPK9

The subject of a further test is T3, JNK3.
T3 construct: gene MAPK10

Test [2] has as its system JAK1(JH2domain-pseudokinase).
A further test concerns T4, LOK.
T4 construct: gene STK10

A further test relates to T5, IKK-epsilon.
T5 construct: gene IKBKE

For test [3], the system named is JAK1(JH1domain-catalytic).
Test [4] concerns JAK3(JH1domain-catalytic).
For a further test, the system named is T6, IKK-beta.
T6 construct: gene IKBKB
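Further: kd values determined as follow-up on hits from a single-replicate KINOMEscan panel screen.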

The molecule `Cn1cc(-c2ccc3c(c2)CCN3C(=O)Cc2cccc(C(F)(F)F)c2)c2c(N)ncnc21` [GSK2606414] came in with a dissociation constant Kd with KIT of 5200 nM.

Molecule `Fc1cccc(COc2ccc(Nc3ncnc4sc(-c5ccc[nH]5)cc34)cc2Cl)c1` [GW707818] had a Kd in [1] of more than 10000 nM.

In test [1], `Cl.c1ccc(Cn2ccc3cc(Nc4ncnc5ccccc45)ccc32)cc1` [GW275568] yielded a Kd of more than 10000 nM.

Regarding `COC(=O)c1c(-c2ccccc2)c2cc(Cl)ccc2c(=O)n1Cc1ccc(S(C)(=O)=O)cc1`, the dissociation constant Kd turned out to be 61 nM in the test on JNK1, 44 nM in the test with JNK2 and 14 nM in the test on JNK3.

As for `CC(C)(C)c1ccc(-n2cnc3c(N)ncnc32)cc1` [SKF-97263], in test [2], binding was put at a Kd of 250 nM.

Consider `O=C(Nc1ccccc1F)NC1CCN(c2ccnc(Nc3ccc(F)cc3)n2)C1` (centres unmarked) [GSK1379722], for which the Kd in the test on ICK and in the test on IGF1R was more than 10000 nM throughout.

For the molecule `COc1cc2ncnc(Nc3ccc(OCc4ccccc4Br)c(Cl)c3)c2cc1OC.Cl` [GI261590], the Kd in the test on LOK worked out at 2000 nM.

`Cn1ccc2ncnc(Oc3ccc(NC(=O)Nc4cccnc4)c(Cl)c3)c21`: the dissociation constant (Kd) in the test on KIT was 47 nM.

Take `COc1cc2c(Nc3cccc(NC(=O)c4ccccc4)c3)ncnc2cc1OCCCN1CCOCC1` [GSK223810]: the Kd came to 300 nM in the test with KIT, 390 nM with LCK and 130 nM in the test on LYN.

In the case of `CCc1nc(-c2cccc(C)c2)c(-c2ccnc(NC(=O)c3ccccc3)c2)s1`, the figures for the Kd with IKK-epsilon, with JNK3 and in the test with LATS2 were more than 10000 nM, 190 nM and more than 10000 nM, respectively.

In turn, `COC(=O)c1cccc(NC(=O)NCCNc2ccnc(Nc3ccc(F)cc3)n2)c1` [GSK1379883] showed a Kd in the test with HUNK of more than 10000 nM.

In the test with LATS1, `COc1ccc(-c2oc3ncnc(N)c3c2-c2ccc(OC)cc2)cc1` [SB-589132] gave a Kd of more than 10000 nM.

As for `CNc1nccc(-c2c(-c3ccc(F)cc3)ncn2CCCN2CCOCC2)n1` [SB-222516], the Kd in the test on LIMK2 was more than 10000 nM.

On to `C[C@@H]1CCN(C(=O)CO)C[C@@H]1N(C)c1ncnc2[nH]ccc12`, for which the Kd in [3] was 120 nM; in test [1] it was 11 nM; in test [4], 3.6 nM.

Molecule `CC(=O)Nc1n[nH]c2ncc(-c3ccccc3)cc12` [SB-548492] came in with a Kd in test [2] of 380 nM. This lies in the sub-micromolar range.

With `CN1c2ccc(-c3ccc(C(=O)NCCO)cc3)cc2-c2[nH]ncc2S1(=O)=O`, in test [4], the affinity, expressed as Kd, was 6800 nM.

Consider `CN1CCC(n2cnc(-c3ccc(F)cc3)c2-c2ccnc(NC3CCNCC3)n2)CC1` [SB-229482], for which the results for the Kd in the test on JNK2 and in the test with JNK3 were 170 nM and 140 nM, respectively.

`COc1ccc(NC(=O)Nc2ccc(C)c(-c3ccc(C(=O)Nc4ccncc4)cc3)c2)cc1` [GSK1398475] came in with a dissociation constant (Kd) in the test with KIT of 44 nM.

`Cc1ccc(NC(=O)c2cccc(C#N)c2)cc1-c1ccc(C(=O)Nc2ccncc2)cc1` [GSK1398463]: the Kd with KIT amounted to 310 nM; in the test on LCK, 560 nM.

`O=C(Nc1ccccc1)Nc1ccc(Oc2ccc3nccn3n2)cc1`: in the test with KIT, the Kd came out at 99 nM.

As to `CCCc1ccc(S(=O)(=O)NC2CCN(c3ccnc(Nc4ccc(OC)cc4)n3)C2)cc1` (centres unmarked) [GSK1379737], the values for the dissociation constant (Kd) in the test on LIMK2 and in the test with LTK were more than 10000 nM and 8700 nM, respectively.

Consider `Oc1ccc2ncnc(Nc3ccc(OCc4ccccc4)cc3)c2c1` [GI262866], for which the Kd in the test with LTK was more than 10000 nM.

In the case of `Nc1nc(-c2ccc3c(N)n[nH]c3c2)cc(N2CCC[C@@H](C(=O)Nc3ccccc3)C2)n1.O=C(O)C(F)(F)F.O=C(O)C(F)(F)F` [GSK2288359], the Kd (in the test with IGF1R; in [1]) was more than 10000 nM in each case.

In turn, `O=C(Nc1n[nH]c2nc(-c3ccco3)c(Br)cc12)c1ccc(CN2CCCC2)cc1.O=C(O)[C@H](O)[C@@H](O)C(=O)O` [SB-742352] displayed a Kd with KIT of 66 nM.

`Cl.Cl.c1ccc(-c2cc3ccncc3cc2OC2CCNCC2)cc1` [GSK1122999] showed a Kd with IKK-beta of 24 nM. In other words, the double-digit nanomolar range.
